Measurements reported in PubChem BioAssay.
Inconclusive results are not listed. Active and inactive are the calls of the source.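 How the source made its calls, unless noted: active means response below a set limit, under 55% cells CD8-positive and vesicle-bound, and CD8 cells' 90th-percentile brightness under 279; inactive means the rest.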

Tests used:
[1] = yeast TOR pathway RPL19A-GFP modulators, primary screen, cell-based, S. cerevisiae, multiplex flow cytometry (AID 1862; in the data active means percent of DMSO control GFP below about 86%;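 further: lower values mimic rapamycin by blocking the RPL19A rise seen in DMSO cells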); settings: S. cerevisiae RPL19A-GFP strain, flow cytometry fluorescence, 3 h; at 10 µM; stronger effect = lower value
[2] = modulators of MEP2-GFP levels in yeast, primary screen, S. cerevisiae, multiplex flow cytometry (AID 1867;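 active means GFP response, as percent of the DMSO control, above the screen-wide mean plus 3 SD, about 139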;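 further: median GFP channel fluorescence of barcode-gated MEP2-GFP cells measured by flow cytometry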); settings: S. cerevisiae MEP2-GFP strain, 3 h, at 10 µM, stronger effect = higher value, 100% means same as DMSO wells
[3] = modulators of CIT2-GFP expression in yeast, primary screen, S. cerevisiae, GFP fusion, multiplex flow cytometry (AID 1870;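 active means percent response above a set limit, the screen-wide mean plus 3 SD, cut at about 130% in these data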;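 further: barcoded CIT2-GFP strain pooled with four other GFP strains with rapamycin as positive control; median GFP fluorescence per well over plate mean of DMSO wells so 100% = DMSO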); settings: 3 h, at 10 µM, stronger effect = higher value
[4] = modulators of LAP4-GFP expression in yeast, primary screen, S. cerevisiae, multiplex flow cytometry (AID 1873;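 active means GFP signal, as percent of the solvent control, above the screen mean plus 3 SD, about 149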); settings: 3 h, at 10 µM, stronger effect = higher value
[5] = modulators of AGP1-GFP expression in yeast TOR pathway, primary screen, cell-based, multiplex flow cytometry, S. cerevisiae (AID 1887;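 active means GFP signal above the screen-wide mean plus 3 SD, that is over about 124.5% of the solvent control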;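 further: AGP1-GFP fusion strain of S. cerevisiae within a five-strain barcoded multiplex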); settings: 3 h, at 10 µM, stronger effect = higher value
[6] = inhibitors of CD8+ T cell-vesicle binding, pilot screen, LFA-1/ICAM-1 modulator project, MLPCN validation set, flow cytometry (AID 2523); settings: 2C mouse CD8+ T cells, at 7 µM, stronger effect = lower value; double positive events: measured here: CD8+/vesicle+ event percentage;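 on vesicle binding response: mean PE anti-B7-1 fluorescence of CD8+ cells relative to row control; 100% = QL9-loaded vesicles with DMSO vehicle in the same plate row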
[7] = molecular target: Integrin beta-1 (Homo sapiens) + Integrin alpha-4 (Homo sapiens) (UniProt P13612+P05556); experiment: inhibition of HUTS-21 binding to VLA-4, pilot screen, VLA-4 allosteric modulator project, U937 cells, HUTS-21 mAb, flow cytometry, validation set (AID 2674;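 active means inhibition above 50%, about 3 SD of the validation set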;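 further: antibody binding induced by the VLA-4 ligand LDV present at three times its Kd; 0% = LDV ligand with antibody and no compound and 100% = antibody without LDV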); settings: HUTS-21 LIBS mAb binding, at 6.7 µM, stronger effect = higher value, binding induced by LDV ligand
[8] = superoxide lowering in aged yeast cells, pilot screen, validation compound set (AID 2706;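 active means superoxide response below 65% of plate, a cut near 3 SD across the whole screen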;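 further: yeast exposed to compound for one week at 30 degrees C before staining; 100% = mean of all compound wells on the same plate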); settings: S. cerevisiae aging, superoxide DHE fluorescence; at 10 µM, stronger effect = lower value
[9] = molecular target: Beta-adrenergic receptor kinase 1 (Homo sapiens) (UniProt P25098); experiment: GRK2 binders displacing RNA aptamer, biochemical, validation, human GRK2, bead flow cytometry (AID 488806;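 active means aptamer binding inhibition above 30%, about 3 SD of noise from non-fluorescent compounds; inactive means inhibition at or below 30%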); settings: bead-bound GRK2, FAM-aptamer displacement, at 10 µM, stronger effect = higher value
[10] = molecular target: AP-2 complex subunit beta (Homo sapiens) (UniProt P63010); experiment: inhibitors of arrestin peptide binding to AP2, pilot screen, biochemical, validation set, GST-AP2 beads, flow cytometry (AID 504541;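 active means inhibition above 54%, about 3 SD of non-fluorescent compounds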;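 further: AP2 carries R879A mutation and is captured from E. coli lysate; bead-bound FITC arrestin peptide fluorescence measuring arrestin peptide binding to AP2; 0% = DMSO wells and 100% = excess unlabeled arrestin peptide control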); settings: FITC arrestin peptide, at 10 µM, stronger effect = higher value, AP2 beta2 appendage fragment, R879A mutant
[11] = yeast V-ATPase proton transport modulators, S. cerevisiae, pHLuorin, HTS validation (AID 504600; in the data active means response above about 15%;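 further: plate controls were DMSO for no effect and reference compound for full effect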); settings: S. cerevisiae pHLuorin cytosolic pH, at 10 µM, stronger effect = higher value
[12] = test system: anti-desmoglein-3 scFv antibody binding to human DSG3; experiment: inhibitors of anti-DSG3 scFv binding to DSG3, pilot screen, biochemical, validation compound set, bead-based, flow cytometry (AID 588368;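 active means binding below the plate cutoff, the plate median minus 3 SD, with a reading above zero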;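 further: signal is the median channel fluorescence of bead-bound GFP antibody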); settings: Protein G beads, DSG3-Fc, scFv-GFP binding, at 10 µM, stronger effect = lower value
[13] = inhibitors of fungal efflux pumps CDR1, CDR2, MDR1, pilot screen, validation compound set, multiplex, phenotypic (AID 588506;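 active means efflux inhibition above 0.42, the validation set average plus 4 SD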;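 further: Nile Red retained in cells so higher fluorescence means more efflux inhibition; 0 = negative control wells and 1 = enniatin B 25 µM full block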); settings: S. cerevisiae pump-expressing triplex, Nile Red efflux flow cytometry; at 10 µM; stronger effect = higher value; the pumps come from Candida albicans
[14] = molecular target: ATP-binding cassette sub-family B member 6 (Homo sapiens) (UniProt Q9NP58); experiment: ABCB6 transporter inhibitors, pilot screen, K562-ABCB6 cells, flow cytometry, validation set (AID 588550;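 active means inhibition above the screen-wide mean plus 3 SD, about 51%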;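 further: 0% = DMSO wells and 100% = benzethonium chloride 70 µM positive control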); settings: K562-ABCB6 porphyrin accumulation, 1 h, at 10 µM, stronger effect = higher value
[15] = promoters of myeloid differentiation in arrested cells, primary screen, cell-based, GFP/MAC1 double positive, flow cytometry, validation set (AID 588685;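 active means differentiation response of at least 50%, scaled between solvent and reference control, from cells with both markers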;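 further: compound exposure lasts four days before antibody staining and flow analysis; 0% = DMSO wells and 100% = 5 µM fulvestrant positive control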); settings: ER-HoxA9 marrow cells, stronger effect = higher value, normalized: vehicle 0, fulvestrant 100

Sequence of Beta-adrenergic receptor kinase 1 (Homo sapiens) (P25098 whole entry, looked up): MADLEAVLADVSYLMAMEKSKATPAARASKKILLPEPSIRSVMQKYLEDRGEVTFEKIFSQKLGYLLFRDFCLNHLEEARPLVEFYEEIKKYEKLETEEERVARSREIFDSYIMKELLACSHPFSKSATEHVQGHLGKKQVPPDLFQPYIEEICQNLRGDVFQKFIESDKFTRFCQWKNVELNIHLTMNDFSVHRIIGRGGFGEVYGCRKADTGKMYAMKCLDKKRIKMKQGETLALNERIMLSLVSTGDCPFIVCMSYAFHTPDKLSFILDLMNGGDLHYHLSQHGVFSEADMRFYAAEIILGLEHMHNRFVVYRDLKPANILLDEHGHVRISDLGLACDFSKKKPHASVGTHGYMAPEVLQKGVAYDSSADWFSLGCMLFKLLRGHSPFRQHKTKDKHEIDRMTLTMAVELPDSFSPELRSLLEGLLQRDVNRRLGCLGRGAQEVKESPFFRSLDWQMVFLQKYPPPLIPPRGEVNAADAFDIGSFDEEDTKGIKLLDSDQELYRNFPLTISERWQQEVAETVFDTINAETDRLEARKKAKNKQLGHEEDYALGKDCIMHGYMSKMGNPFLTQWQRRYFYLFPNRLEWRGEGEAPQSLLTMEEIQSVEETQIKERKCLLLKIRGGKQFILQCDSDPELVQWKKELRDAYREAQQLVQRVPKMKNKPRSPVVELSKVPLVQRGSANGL
Sequence of Integrin beta-1 (Homo sapiens) + Integrin alpha-4 (Homo sapiens) (P05556 whole entry, looked up): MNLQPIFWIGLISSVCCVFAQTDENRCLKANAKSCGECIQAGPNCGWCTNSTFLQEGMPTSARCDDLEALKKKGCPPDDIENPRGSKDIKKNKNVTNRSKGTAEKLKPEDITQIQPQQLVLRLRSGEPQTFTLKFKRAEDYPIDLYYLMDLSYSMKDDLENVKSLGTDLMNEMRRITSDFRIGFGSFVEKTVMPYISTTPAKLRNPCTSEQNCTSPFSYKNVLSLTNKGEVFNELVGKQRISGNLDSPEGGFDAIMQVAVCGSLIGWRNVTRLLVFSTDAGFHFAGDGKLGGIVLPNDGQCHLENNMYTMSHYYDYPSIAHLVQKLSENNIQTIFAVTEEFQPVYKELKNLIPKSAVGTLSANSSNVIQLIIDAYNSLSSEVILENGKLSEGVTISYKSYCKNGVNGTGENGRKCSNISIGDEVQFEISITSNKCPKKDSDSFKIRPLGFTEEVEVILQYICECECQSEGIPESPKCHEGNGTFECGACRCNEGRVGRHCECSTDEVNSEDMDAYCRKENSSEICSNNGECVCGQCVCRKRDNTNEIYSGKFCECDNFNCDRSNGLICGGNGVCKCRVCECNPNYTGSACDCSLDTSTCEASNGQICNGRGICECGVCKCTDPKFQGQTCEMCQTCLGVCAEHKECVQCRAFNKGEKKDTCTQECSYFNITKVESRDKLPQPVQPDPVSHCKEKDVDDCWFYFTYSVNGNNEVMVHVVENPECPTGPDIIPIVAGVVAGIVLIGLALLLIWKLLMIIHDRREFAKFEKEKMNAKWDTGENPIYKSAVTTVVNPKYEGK
Sequence of Integrin beta-1 (Homo sapiens) + Integrin alpha-4 (Homo sapiens) (P13612 whole entry, looked up): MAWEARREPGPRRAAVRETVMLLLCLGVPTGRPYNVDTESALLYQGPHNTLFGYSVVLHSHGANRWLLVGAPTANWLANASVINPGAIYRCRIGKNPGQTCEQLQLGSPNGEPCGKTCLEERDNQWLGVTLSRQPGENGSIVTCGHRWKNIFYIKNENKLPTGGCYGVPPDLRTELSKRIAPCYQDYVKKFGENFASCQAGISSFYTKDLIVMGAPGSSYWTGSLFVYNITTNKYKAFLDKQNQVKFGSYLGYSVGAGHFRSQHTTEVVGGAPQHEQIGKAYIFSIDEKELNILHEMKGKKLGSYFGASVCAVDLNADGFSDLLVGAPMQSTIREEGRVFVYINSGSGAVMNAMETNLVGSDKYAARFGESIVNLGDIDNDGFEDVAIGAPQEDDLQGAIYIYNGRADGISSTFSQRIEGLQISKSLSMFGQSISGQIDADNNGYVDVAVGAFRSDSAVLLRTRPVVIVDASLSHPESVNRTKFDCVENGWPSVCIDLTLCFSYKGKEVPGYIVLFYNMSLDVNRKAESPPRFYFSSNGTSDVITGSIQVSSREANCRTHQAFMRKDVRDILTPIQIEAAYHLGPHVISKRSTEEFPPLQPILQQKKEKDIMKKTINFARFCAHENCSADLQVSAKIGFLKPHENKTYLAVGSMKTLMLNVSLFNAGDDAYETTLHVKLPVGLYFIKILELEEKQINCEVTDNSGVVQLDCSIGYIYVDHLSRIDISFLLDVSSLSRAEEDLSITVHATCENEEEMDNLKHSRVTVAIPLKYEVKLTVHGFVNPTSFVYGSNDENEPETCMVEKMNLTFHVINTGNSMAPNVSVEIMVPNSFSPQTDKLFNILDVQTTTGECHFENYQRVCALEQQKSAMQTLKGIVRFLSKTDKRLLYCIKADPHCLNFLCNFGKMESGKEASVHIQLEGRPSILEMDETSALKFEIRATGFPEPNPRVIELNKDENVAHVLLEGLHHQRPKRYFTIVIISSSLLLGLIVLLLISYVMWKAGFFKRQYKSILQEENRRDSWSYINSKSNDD
Sequence of AP-2 complex subunit beta (Homo sapiens) (P63010 whole entry, looked up, the tested form may be a part, one chain of several): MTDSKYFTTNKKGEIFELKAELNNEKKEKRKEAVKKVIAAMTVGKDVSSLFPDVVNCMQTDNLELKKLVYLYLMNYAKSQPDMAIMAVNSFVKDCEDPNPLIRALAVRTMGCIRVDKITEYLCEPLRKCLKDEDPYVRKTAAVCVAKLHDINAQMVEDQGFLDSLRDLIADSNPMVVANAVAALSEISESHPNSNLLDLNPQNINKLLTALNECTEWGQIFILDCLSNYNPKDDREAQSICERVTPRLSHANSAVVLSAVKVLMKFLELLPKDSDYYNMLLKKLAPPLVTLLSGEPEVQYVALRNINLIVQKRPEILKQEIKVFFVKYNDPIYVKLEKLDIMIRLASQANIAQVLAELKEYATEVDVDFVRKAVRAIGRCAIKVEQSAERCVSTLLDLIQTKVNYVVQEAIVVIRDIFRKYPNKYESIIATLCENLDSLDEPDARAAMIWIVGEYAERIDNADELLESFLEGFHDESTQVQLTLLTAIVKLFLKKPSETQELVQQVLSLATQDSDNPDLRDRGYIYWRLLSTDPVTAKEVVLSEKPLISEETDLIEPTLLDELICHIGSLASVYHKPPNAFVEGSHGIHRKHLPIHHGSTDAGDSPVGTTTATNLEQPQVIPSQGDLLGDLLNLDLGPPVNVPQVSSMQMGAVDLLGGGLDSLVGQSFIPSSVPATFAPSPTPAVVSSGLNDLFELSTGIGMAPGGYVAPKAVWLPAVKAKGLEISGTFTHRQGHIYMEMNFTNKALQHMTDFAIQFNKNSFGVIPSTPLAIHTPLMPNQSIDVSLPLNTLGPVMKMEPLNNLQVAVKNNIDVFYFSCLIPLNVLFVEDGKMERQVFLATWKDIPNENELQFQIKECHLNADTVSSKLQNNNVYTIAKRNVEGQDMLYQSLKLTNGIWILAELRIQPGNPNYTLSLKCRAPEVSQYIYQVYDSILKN
Sequence of ATP-binding cassette sub-family B member 6 (Homo sapiens) (Q9NP58 whole entry, looked up): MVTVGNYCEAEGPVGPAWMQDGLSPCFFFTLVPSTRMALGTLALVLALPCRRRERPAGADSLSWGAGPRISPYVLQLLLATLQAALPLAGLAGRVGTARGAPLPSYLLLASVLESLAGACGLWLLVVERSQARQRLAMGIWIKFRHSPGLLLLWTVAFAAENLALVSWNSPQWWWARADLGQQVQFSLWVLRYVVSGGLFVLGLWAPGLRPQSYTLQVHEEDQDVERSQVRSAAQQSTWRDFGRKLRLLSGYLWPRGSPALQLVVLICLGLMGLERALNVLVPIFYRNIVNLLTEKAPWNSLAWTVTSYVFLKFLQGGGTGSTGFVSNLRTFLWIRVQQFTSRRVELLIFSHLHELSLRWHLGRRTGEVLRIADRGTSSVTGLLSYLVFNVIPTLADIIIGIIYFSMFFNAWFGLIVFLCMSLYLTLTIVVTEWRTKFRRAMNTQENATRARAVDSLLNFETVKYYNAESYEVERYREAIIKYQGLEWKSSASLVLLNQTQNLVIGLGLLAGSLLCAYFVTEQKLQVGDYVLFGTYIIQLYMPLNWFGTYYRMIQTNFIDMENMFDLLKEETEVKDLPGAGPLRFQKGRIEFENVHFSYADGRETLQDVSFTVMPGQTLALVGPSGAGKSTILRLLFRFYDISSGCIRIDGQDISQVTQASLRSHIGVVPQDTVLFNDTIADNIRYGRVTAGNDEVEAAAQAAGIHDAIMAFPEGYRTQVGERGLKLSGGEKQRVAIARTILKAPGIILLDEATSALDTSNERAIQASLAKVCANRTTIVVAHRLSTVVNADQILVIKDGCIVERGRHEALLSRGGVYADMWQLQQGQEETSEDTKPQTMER

Compound	percent of DMSO control GFP [1]	GFP response vs DMSO [2]	percent response of DMSO control [3]	GFP response vs DMSO [4]	GFP response, % of DMSO [5]	double positive events [6]	vesicle binding response [6]	inhibition [7]	superoxide response (% of plate) [8]	aptamer binding inhibition [9]	inhibition [10]	response [11]	binding (% of control) [12]	efflux inhibition (fraction of control) [13]	inhibition [14]	differentiation response [15]
COc1ccc(C2N3CC4(C)CN2CC(C)(C3)C4)cc1OC (stereo not given)	103% (inactive)	99.9% (inactive)	107% (inactive)	87.3% (inactive)	107% (inactive)	52.7%	177% (inactive)	-0.24% (inactive)	96.9% (inactive)	1% (inactive)	9.79% (inactive)	2.37% (inactive)	99% (inactive)	-0.09 (inactive)	6% (inactive)	-13.1% (inactive)
CCOC(=O)c1ccc2[nH]c(C)c(CCC(C)=O)c(=O)c2c1	102% (inactive)	98.9% (inactive)	109% (inactive)	88.3% (inactive)	97.9% (inactive)	57.1%	228% (inactive)	0.69% (inactive)	91.5% (inactive)	1% (inactive)	1.85% (inactive)	6.01% (inactive)	108% (inactive)	-0.12 (inactive)	6% (inactive)	-11.5% (inactive)
CN(CCCN1CCOCC1)Cc1cn(C)nc1-c1ccccc1F	95.5% (inactive)	106% (inactive)	104% (inactive)	124% (inactive)	114% (inactive)	62.1%	246% (inactive)	-8.78% (inactive)	104% (inactive)	-1% (inactive)	70.2% (active)	2.44% (inactive)	112% (inactive)	0.04 (inactive)	2% (inactive)	-1.05% (inactive)
O=C(CCN1CCC(c2ccccc2)C1)c1ccc2c(c1)OCCO2 (stereo not given)	102% (inactive)	134% (inactive)	103% (inactive)	104% (inactive)	102% (inactive)	47.2%	140% (inactive)	13.8% (inactive)	94% (inactive)	5% (inactive)	-9.51% (inactive)	2.78% (inactive)	103% (inactive)	-0.31 (inactive)	6% (inactive)	-5.05% (inactive)
CC#C[C@]1(O)CC[C@H]2[C@@H]3CCC4=CC(=O)CCC4=C3[C@@H](c3ccc(N(C)C)cc3)C[C@@]21C	103% (inactive)	103% (inactive)	110% (inactive)	87.3% (inactive)	102% (inactive)	56.3%	187% (inactive)	-10.5% (inactive)	94.9% (inactive)	9% (inactive)	25.2% (inactive)	0.03% (inactive)	94.6% (inactive)	-0.16 (inactive)	3% (inactive)	-16.4% (inactive)
COC(=O)c1ccc(=O)n(Cc2ccco2)c1	94.7% (inactive)	92.8% (inactive)	97.9% (inactive)	92.3% (inactive)	96.9% (inactive)	58.2%	166% (inactive)	-6.77% (inactive)	86.5% (inactive)	-2% (inactive)	-1.44% (inactive)	-0.2% (inactive)	94.6% (inactive)	-0.16 (inactive)	12% (inactive)	-8.27% (inactive)
CC[N+](C)(CC)CCOC(=O)C(O)(c1ccccc1)C1CCCCC1 (stereo not given)	101% (inactive)	103% (inactive)	105% (inactive)	105% (inactive)	103% (inactive)	57.8%	175% (inactive)	-32.9% (inactive)	102% (inactive)	-3% (inactive)	-1.88% (inactive)	6.06% (inactive)	98.5% (inactive)	-0.01 (inactive)	-1% (inactive)	0% (inactive)
COc1ccc2c(c1)c(CC(=O)O)c(C)n2C(=O)c1ccc(Cl)cc1	105% (inactive)	96.9% (inactive)	109% (inactive)	101% (inactive)	92.5% (inactive)	50%	173% (inactive)	-25.4% (inactive)	109% (inactive)	1% (inactive)	-6.1% (inactive)	9.1% (inactive)	102% (inactive)	-0.01 (inactive)	10% (inactive)	-13.1% (inactive)
O=C(O)/C=C/c1ccc(O)c(O)c1	101% (inactive)	104% (inactive)	106% (inactive)	95.4% (inactive)	99.9% (inactive)	52.4%	173% (inactive)	23.1% (inactive)	106% (inactive)	8% (inactive)	4.2% (inactive)	-0.83% (inactive)	95.4% (inactive)	0.18 (inactive)	4% (inactive)	-0.2% (inactive)
CCOC(=O)Nc1ccc2c(c1)N(C(=O)CCN1CCOCC1)c1ccccc1S2	107% (inactive)	102% (inactive)	109% (inactive)	92.3% (inactive)	109% (inactive)	48.8%	120% (inactive)	-8.64% (inactive)	106% (inactive)	0% (inactive)	9.79% (inactive)	-2.72% (inactive)	97.3% (inactive)	-0.43 (inactive)	8% (inactive)	-8.27% (inactive)
